Measurements taken from PubChem BioAssay (Tox21).
Results filed as inconclusive are left out. Active and inactive are the calls of the source. Unless noted, calls follow the shape of the dose curve; as a rule, active = well fitted curve in the direction sought with a large enough effect in the repeat runs; inconclusive = weak or mixed curves; inactive = no such curve, though single readings can be large; an effect the other way counts as inactive or inconclusive.

Assays:
[1] = qHTS assay to identify aromatase inhibitors - cell viability counter screen (AID 743084);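 also: cells stimulated with testosterone during compound exposure; nearly all actives have a fitted effect of over 55% in size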
[2] = target: Aryl hydrocarbon receptor (Homo sapiens) (UniProt P35869); test: qHTS assay to identify small molecule that activate the aryl hydrocarbon receptor (AhR) signaling pathway (AID 743085);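 also: HG2L7.5c1 human HepG2 liver cells with stably integrated DRE-driven firefly reporter; series mostly up to about 70 µM; nearly all actives have a fitted effect of over 15% in size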
Sequence of Aryl hydrocarbon receptor (Homo sapiens) (P35869 whole entry, looked up): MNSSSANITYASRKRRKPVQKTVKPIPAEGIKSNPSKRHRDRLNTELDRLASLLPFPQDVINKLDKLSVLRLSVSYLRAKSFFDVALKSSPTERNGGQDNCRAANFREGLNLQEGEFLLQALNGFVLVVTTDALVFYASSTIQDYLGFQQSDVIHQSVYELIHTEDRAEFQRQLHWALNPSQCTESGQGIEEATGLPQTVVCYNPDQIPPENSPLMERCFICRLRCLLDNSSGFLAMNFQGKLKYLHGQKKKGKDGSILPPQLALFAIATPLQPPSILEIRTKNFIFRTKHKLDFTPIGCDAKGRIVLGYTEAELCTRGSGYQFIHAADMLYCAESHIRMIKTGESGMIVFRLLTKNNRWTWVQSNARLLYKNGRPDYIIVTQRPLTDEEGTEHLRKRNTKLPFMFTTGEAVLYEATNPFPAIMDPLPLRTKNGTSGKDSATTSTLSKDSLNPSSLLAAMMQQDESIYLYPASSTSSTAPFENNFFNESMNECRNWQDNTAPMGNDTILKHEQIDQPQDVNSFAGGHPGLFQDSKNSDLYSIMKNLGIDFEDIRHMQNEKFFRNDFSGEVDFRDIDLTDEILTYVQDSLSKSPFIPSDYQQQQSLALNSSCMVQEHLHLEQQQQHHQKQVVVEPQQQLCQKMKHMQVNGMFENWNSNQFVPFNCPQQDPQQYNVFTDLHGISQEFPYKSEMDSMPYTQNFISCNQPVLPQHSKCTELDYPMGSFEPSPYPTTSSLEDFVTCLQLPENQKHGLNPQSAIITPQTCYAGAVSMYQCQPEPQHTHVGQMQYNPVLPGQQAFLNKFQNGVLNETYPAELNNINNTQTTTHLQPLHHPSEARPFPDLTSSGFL
Outline: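 Steps: seed HepG2-AhR-luc cells; allow 5 h at 37C; pin-transfer test compound or vehicle; incubate 24 h at 37C; add viability dye (30 min, 37C) and read fluorescence; add luciferase substrate (30 min, RT) and read luminescence.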

[3] = qHTS assay to identify small molecule that activate the aryl hydrocarbon receptor (AhR) signaling pathway - cell viability counter screen (AID 743086);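 also: HepG2 liver cells carrying the AhR DRE luciferase reporter; series mostly up to about 70 µM; nearly all actives have a fitted effect of over 45% in size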
Outline: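 HepG2-AhR-luc (HG2L7.5c1) cells, 4000/well, were preincubated 5 h at 37C, exposed to compound in qHTS format for 24 hr at 37C, then given CellTiter-Fluor for 30 min; viability was read as fluorescence in the reporter wells.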

[4] = target: Peroxisome proliferator-activated receptor gamma (Homo sapiens) (UniProt P37231); test: qHTS assay to identify small molecule agonists of the peroxisome proliferator-activated receptor gamma (PPARg) signaling pathway (AID 743094; active = well fitted activation curve with a large enough effect in the signal ratio in the repeat runs, not every such curve was filed as active; the % refers to the signal ratio)
Sequence of Peroxisome proliferator-activated receptor gamma (Homo sapiens) (P37231 whole entry, looked up): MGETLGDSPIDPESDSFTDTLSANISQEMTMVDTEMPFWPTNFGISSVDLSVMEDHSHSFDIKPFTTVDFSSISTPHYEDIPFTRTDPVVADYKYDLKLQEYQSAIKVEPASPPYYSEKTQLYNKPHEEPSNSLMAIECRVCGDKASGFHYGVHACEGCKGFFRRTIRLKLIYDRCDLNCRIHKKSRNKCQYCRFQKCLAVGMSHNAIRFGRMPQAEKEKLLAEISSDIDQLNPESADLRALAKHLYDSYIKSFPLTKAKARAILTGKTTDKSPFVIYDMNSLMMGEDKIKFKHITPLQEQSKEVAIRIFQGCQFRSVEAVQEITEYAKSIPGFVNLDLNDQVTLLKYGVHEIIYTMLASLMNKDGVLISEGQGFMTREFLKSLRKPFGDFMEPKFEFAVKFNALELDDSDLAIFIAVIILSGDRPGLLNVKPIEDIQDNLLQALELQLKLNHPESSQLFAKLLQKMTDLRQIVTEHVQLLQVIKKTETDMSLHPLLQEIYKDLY
Outline: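 Agonist activity was taken from a beta-lactamase reporter (FRET substrate, 1 h at room temperature) in HEK293H cells carrying a PPARg UAS-bla construct. Compounds in DMSO were incubated 17 h at 37C after a 5 h cell pre-incubation.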

[5] = qHTS assay to identify small molecule antagonists of the peroxisome proliferator-activated receptor gamma (PPARg) signaling pathway - cell viability counter screen (AID 743194); also: nearly all actives have a fitted effect of over 55% in size
Outline: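 PPARg-UAS-bla HEK293H cells were plated, rested 5 h at 37 C, then treated with compounds plus rosiglitazone (50 nM final) for 17 h at 37 C; viability was then read by CellTiter-Glo luminescence after 30 min at room temperature.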

[6] = qHTS assay for small molecule agonists of the antioxidant response element (ARE) signaling pathway (AID 743202; active = well fitted activation curve with a large enough effect in the signal ratio in the repeat runs, not every such curve was filed as active; the % refers to the signal ratio)
Outline: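 Steps: seed ARE-bla HepG2 cells (2,000/well); incubate 5 h at 37 C; add compounds by pin tool; incubate 16 h at 37 C; add FRET substrate; read fluorescence after 2 h at RT.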

[7] = qHTS assay for small molecule activators of the heat shock response signaling pathway - cell viability counter screen (AID 743209); also: nearly all actives have a fitted effect of over 50% in size
Outline: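 Cytotoxicity counter screen run in the same wells as the heat-shock bla reporter assay: HeLa HSE-bla cells, 5 h compound exposure at 37 C, viability read by CellTiter-Glo luminescence.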

[8] = qHTS assay for small molecule activators of the heat shock response signaling pathway (AID 743210; active = well fitted activation curve with a large enough effect in the signal ratio in the repeat runs, with a control signal flat, not every such curve was filed as active; the % refers to the signal ratio;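 also: HeLa cells with beta-lactamase reporter driven by heat shock elements; series mostly up to about 63 µM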)
Outline: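 Activation of heat shock element-controlled beta-lactamase expression is measured in HeLa cells by LiveBLAzer FRET fluorescence, with compound exposure lasting 5 h at 37 C and substrate loading 2.5 h at room temperature.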

[9] = qHTS assay to identify small molecule agonists of the peroxisome proliferator-activated receptor delta (PPARd) signaling pathway - cell viability counter screen (AID 743211); also: nearly all actives have a fitted effect of over 55% in size
Outline: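 Viability of GeneBLAzer PPARd UAS-bla HEK293H cells was assessed after 17 h compound incubation at 37C, using CellTiter-Glo reagent added after the reporter read and luminescence recorded 30 min later.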

[10] = target: Peroxisome proliferator-activated receptor delta (Homo sapiens) (UniProt Q03181); test: qHTS assay to identify small molecule agonists of the peroxisome proliferator-activated receptor delta (PPARd) signaling pathway (AID 743212; calls by dose curve)
Sequence of Peroxisome proliferator-activated receptor delta (Homo sapiens) (Q03181 whole entry, looked up): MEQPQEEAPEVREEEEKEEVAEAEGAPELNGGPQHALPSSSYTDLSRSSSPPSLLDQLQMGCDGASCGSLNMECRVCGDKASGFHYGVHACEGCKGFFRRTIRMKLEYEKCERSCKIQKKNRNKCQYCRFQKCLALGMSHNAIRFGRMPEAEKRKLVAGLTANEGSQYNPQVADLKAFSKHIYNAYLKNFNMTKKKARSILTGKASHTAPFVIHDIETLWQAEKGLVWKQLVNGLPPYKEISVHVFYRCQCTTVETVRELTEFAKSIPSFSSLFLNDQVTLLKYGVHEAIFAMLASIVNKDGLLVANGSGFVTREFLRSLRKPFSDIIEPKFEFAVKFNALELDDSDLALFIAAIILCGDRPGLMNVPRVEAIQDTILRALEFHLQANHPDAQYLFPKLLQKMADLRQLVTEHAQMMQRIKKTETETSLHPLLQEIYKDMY
Outline: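 Cells expressing a UAS-driven beta-lactamase reporter (PPARd-bla HEK293H) were given test compounds after a 5 h settle and kept at 37 C. Reporter activity was then measured as FRET fluorescence using LiveBLAzer B/G substrate.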

[11] = qHTS assay to identify small molecule antagonists of the peroxisome proliferator-activated receptor delta (PPARd) signaling pathway - cell viability counter screen (AID 743213); also: nearly all actives have a fitted effect of over 50% in size
Outline: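 In this counter screen, HEK293H cells carrying a UAS-beta-lactamase reporter are co-treated with test compounds and 300 nM L165041 (final) for 17 h at 37 C; cell viability is quantified by CellTiter-Glo luminescence.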

[12] = target: Peroxisome proliferator-activated receptor delta (Homo sapiens) (UniProt Q03181); test: qHTS assay to identify small molecule antagonists of the peroxisome proliferator-activated receptor delta (PPARd) signaling pathway (AID 743215; active = well fitted inhibition curve with a large enough effect in the signal ratio in the repeat runs, not every such curve was filed as active; the % refers to the signal ratio;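 also: cells stimulated with agonist L165041 at 300 nM final during compound exposure; series mostly up to about 62 µM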)
Outline: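 Agonist L165041 (300 nM final) added with compound to PPARd-bla HEK293H UAS-bla reporter cells; 17 h incubation at 37 C. Read-out: LiveBLAzer FRET substrate, 2 h at room temperature, fluorescence intensity.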

[13] = qHTS assay to identify small molecule agonists of the farnesoid-X-receptor (FXR) signaling pathway - cell viability counter screen (AID 743218); also: nearly all actives have a fitted effect of over 45% in size
Outline: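 Viability counter screen in the same wells: CellTiter-Glo luminescence, 30 min room-temperature incubation, measured after the beta-lactamase read. Cells were GeneBLAzer FXR-UAS-bla HEK 293T, compound-treated 16 h at 37C.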

[14] = qHTS assay to identify small molecule antagonists of the farnesoid-X-receptor (FXR) signaling pathway - cell viability counter screen (AID 743221; active = well fitted cell-killing curve with a large enough effect in the repeat runs, not every such curve was filed as active; also: nearly all actives have a fitted effect of over 50% in size)
Outline: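 Quantitative HTS of the Tox21 10K library run in parallel with the beta-lactamase reporter read. HEK 293T cells carrying a UAS-driven bla reporter got compound and 50 uM CDCA (final) for 16 h; ATP-based luminescence followed.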

[15] = target: Vitamin D3 receptor (Homo sapiens) (UniProt P11473); test: qHTS assay to identify small molecule agonists of the vitamin D receptor (VDR) signaling pathway (AID 743222; calls by dose curve)
Sequence of Vitamin D3 receptor (Homo sapiens) (P11473 whole entry, looked up): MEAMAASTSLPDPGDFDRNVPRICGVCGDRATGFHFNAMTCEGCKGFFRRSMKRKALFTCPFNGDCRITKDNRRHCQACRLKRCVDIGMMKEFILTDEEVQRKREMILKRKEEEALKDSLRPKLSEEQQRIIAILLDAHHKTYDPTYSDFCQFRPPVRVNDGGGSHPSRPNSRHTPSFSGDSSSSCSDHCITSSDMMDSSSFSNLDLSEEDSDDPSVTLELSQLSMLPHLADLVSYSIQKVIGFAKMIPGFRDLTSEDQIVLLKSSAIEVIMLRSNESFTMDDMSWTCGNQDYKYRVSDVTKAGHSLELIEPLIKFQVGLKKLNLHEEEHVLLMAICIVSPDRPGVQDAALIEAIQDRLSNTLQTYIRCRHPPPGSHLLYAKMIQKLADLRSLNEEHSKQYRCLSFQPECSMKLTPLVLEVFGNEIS
Outline: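 Agonist mode, beta-lactamase reporter: fluorescence from LiveBLAzer B/G FRET substrate (2 h, room temperature) read after 16 h compound treatment at 37 C of VDR-bla cells, which were pre-incubated 4 h after seeding.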

[16] = qHTS assay for small molecule agonists of the antioxidant response element (ARE) signaling pathway - cell viability counter screen (AID 743203; calls by dose curve; also: nearly all actives have a fitted effect of over 55% in size)
Outline: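 Viability counter screen: CellTiter-Glo luminescence, read after 30 min at room temperature, in ARE-bla HepG2 wells. Compound exposure lasted 16 h at 37C/5% CO2, following a 5 h pre-incubation of the cells after plating.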

[17] = target: Bile acid receptor (Homo sapiens) (UniProt Q96RI1); test: qHTS assay to identify small molecule antagonists of the farnesoid-X-receptor (FXR) signaling pathway (AID 743217; active = well fitted inhibition curve with a large enough effect in the signal ratio in the repeat runs, not every such curve was filed as active; the % refers to the signal ratio)
Sequence of Bile acid receptor (Homo sapiens) (Q96RI1 whole entry, looked up): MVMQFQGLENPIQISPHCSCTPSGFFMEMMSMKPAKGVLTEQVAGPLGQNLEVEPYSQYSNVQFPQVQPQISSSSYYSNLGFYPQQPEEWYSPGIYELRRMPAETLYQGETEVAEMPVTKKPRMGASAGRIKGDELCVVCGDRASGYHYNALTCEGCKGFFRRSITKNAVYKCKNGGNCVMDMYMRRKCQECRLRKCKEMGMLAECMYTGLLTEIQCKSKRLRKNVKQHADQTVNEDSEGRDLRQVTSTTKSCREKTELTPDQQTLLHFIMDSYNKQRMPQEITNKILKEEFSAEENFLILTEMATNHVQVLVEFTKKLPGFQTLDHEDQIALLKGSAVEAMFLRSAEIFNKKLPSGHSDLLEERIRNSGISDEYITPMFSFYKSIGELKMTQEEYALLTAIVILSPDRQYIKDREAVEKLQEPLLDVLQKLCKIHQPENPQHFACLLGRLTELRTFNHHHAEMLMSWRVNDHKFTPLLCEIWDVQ
Outline: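 Antagonist mode: chenodeoxycholic acid at 50 uM final stimulates a UAS-driven beta-lactamase reporter in HEK 293T FXR-bla cells during 16 h, 37C compound exposure. Read-out is FRET substrate fluorescence after 2 h at room temperature.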

[18] = target: Bile acid receptor (Homo sapiens) (UniProt Q96RI1); test: qHTS assay to identify small molecule agonists of the farnesoid-X-receptor (FXR) signaling pathway (AID 743220; active = well fitted activation curve with a large enough effect in the signal ratio in the repeat runs, not every such curve was filed as active; the % refers to the signal ratio)
Outline: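 FXR-UAS-bla HEK 293T cells carrying a UAS-driven beta-lactamase reporter were plated for 5 h at 37C/5% CO2, then exposed to DMSO-dissolved Tox21 10K compounds for 16 h at 37C. A LiveBLAzer B/G FRET substrate was loaded for 2 h at room temperature before fluorescence reading.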

[19] = target: Vitamin D3 receptor (Homo sapiens) (UniProt P11473); test: qHTS assay to identify small molecule antagonists of the vitamin D receptor (VDR) signaling pathway (AID 743223; active = well fitted inhibition curve with a large enough effect in the signal ratio in the repeat runs, not every such curve was filed as active; the % refers to the signal ratio)
Outline: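 Fluorescence from LiveBLAzer B/G FRET substrate, read after 2 h at room temperature, reflects beta-lactamase reporter activity in VDR-bla cells treated 16 h at 37C with compounds and agonist 1alpha,25-dihydroxyvitamin D3 (3 nM final).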

Measured: Potency

CCCCOC(=O)C(C)OC(=O)CCC (centres undefined)
not listed: [16] | [17] | [18] | [19]
inactive: all other assays above

O=C1OC(=O)c2cc(Oc3ccc4c(c3)C(=O)OC4=O)ccc21
not listed: [10] | [11] | [12] | [13] | [19]
inactive: all other assays above

CC(C)(C)c1ccc(C=O)cc1
not listed: [17] | [18]
inactive: all other assays above

CCCCC(C)C(=O)O (centres undefined)
not listed: [17] | [18]
inactive: all other assays above

NS(=O)(=O)c1cc2c(cc1Cl)NC(C(Cl)Cl)NS2(=O)=O (centres undefined)
not listed: [6] | [12] | [13] | [19]
inactive: all other assays above

CC(=O)c1ccc2c(c1)CCCC2
not listed: [12] | [16] | [17] | [18] | [19]
inactive: all other assays above

O=C(O)/C=C/c1ccccc1
not listed: [8] | [12]
inactive: all other assays above
